Here are results for 29 molecules from PubChem BioAssay AID1645875 (National Center for Advancing Translational Sciences (NCATS), 2021).

Results filed as inconclusive are left out. Active and inactive are the calls of the source. Calls come from the whole dose curve; as a rule, active = well fitted inhibition curve with a large enough effect; inconclusive = small, poorly fitted or top-dose-only effect; inactive = no such curve, though single readings can be large or run the other way.

N-terminal Xaa-Pro-Lys N-methyltransferase 1 (Homo sapiens), sequence (Q9BV86 whole entry, looked up): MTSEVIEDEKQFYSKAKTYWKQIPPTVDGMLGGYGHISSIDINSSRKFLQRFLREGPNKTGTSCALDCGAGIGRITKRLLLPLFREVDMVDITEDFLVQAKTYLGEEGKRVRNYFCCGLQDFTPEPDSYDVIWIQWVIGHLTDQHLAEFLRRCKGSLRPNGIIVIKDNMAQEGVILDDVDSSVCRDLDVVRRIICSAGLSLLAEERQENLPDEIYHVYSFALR

The assay concerns the target N-terminal Xaa-Pro-Lys N-methyltransferase 1 (Homo sapiens) (UniProt Q9BV86). In words: Orthogonal qHTS for Inhibitors of N-terminal methyltransferase 1 (NTMT1): ThioGlo Assay. As to conditions: NTMT1 SAHH-coupled ThioGlo fluorescence, 30 min; series mostly up to 84.5 µM. The gist of the method: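 ThioGlo3 (15 uM) detects the thiol product formed by SAHH (10 uM) from SAM (100 uM) turnover by 125 nM NTMT1 (all final), with compounds in concentration series. Readings at ex 340/em 450 nm at start and after 30 min at room temperature; data background-normalized.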
On the technique in general: qHTS replaces the single test concentration by a dilution series.
With `COc1ccc(-c2cc3c(C)nc(N)nc3n(C3CCC(OCCO)CC3)c2=O)cn1` (centres undefined), the Potency was 13.9 µM (active).

Turning to `C[C@]12C[C@H](O)[C@H]3[C@@H](CCC4=CC(=O)CC[C@@]43C)[C@@H]1CC[C@@H]2C(=O)CO`, the Potency entry was “inactive”.

For the molecule `Cc1cccc(NC(=O)c2c(NC(=O)c3ccccc3)sc3c2CCCC3)c1`, the Potency result is “inactive”.

As for `COc1cccc(C(=O)NCCNc2nc3cc(C)cc(C)c3cc2C#N)c1`, the Potency was 44.1 µM (active).

Consider `O=C(Nc1ccc(S(=O)(=O)C(F)(F)F)cc1)C1=CCN(c2ncccc2C(F)(F)F)CC1`, for which the Potency result is “inactive”.

On to `COc1cc(CCc2ccc(OCC=C(C)C)cc2)cc(OC)c1OC`, for which the Potency entry is “inactive”.

Consider `NCC(O)C1CCCCCCC1` (centres undefined), for which the Potency entry was “inactive”.

`CCn1c(=O)c(-c2ccn[nH]2)cc2c(C)nc(N)nc21`: the Potency was 49.4 µM (active).

For the molecule `COc1cc(N2CCC(N3CCN(C)CC3)CC2)ccc1Nc1ncc(Cl)c(-c2c[nH]c3ccccc23)n1`, the Potency was 17.5 µM (active).

With `COc1cccc(C2=Nn3c(nnc3-c3ccccc3C)SC2)c1`, the Potency is 27.4 µM (active).

With `C=Cc1c(C)c2cc3[nH]c(cc4nc(cc5nc(cc1[nH]2)C(C)=C5CCC(=O)O)C(CCC(=O)O)=C4C)c(C)c3C=C`, the Potency is 15.4 µM (active).

As to `CC[N+](CC)(CC)CCOc1cccc(OCC[N+](CC)(CC)CC)c1OCC[N+](CC)(CC)CC`, the Potency is 0.614 µM (active).

For the molecule `COc1c/c(=C2\C=c3ccccc3=N2)[nH]/c1=C/c1[nH]c(C)cc1C`, the Potency was 24.8 µM (active).

For `CC/C(=C(\c1ccccc1)c1ccc(OCCN(C)C)cc1)c1ccccc1`, the Potency result was “inactive”.

In the case of `COc1cc2c(NC3CCN(CC4CCCCC4)CC3)nc(N3CCCN(C)CC3)nc2cc1OCCOCCN(C)C`, the Potency result is “inactive”.

For `CCOc1ccc(Nc2nc(-c3c(C)nc4ccccn34)cs2)cc1`, the Potency is 3.12 µM (active).

In the case of `COc1ccc(C2=Nn3c(nnc3-c3ccccc3Cl)SC2)cc1OC1CCCC1`, the Potency entry was “inactive”.

`COc1ccc2cc3c(NC(=O)c4ccco4)nn(C)c3nc2c1`: the Potency is 49.4 µM (active).

Consider `Cc1cnc(Nc2ccc(F)cc2Cl)nc1-c1c[nH]c(C(=O)NC(CO)c2cccc(Cl)c2)c1` (centres undefined), for which the Potency was 6.22 µM (active).

In the case of `COc1ccnc(NC(=S)N2CCN(c3cccc(Cl)c3Cl)CC2)c1`, the Potency is 3.88 µM (active).

Turning to `N.N.N.N.N.N.N.N.N.N.N.N.N.N.O.O.[Ru+4].[Ru+5].[Ru+5]`, the Potency was 34.5 µM (active).

Take `CN(C)CCCC1(c2ccc(F)cc2)OCc2cc(C#N)ccc21` (centres undefined): the Potency entry was “inactive”.

`COc1ccc(C2CC(=O)N3CN(C4CCCCC4)CSC3=C2C#N)cc1` (centres undefined): the Potency is 6.89 µM (active).

In the case of `O=C([C@@H]1CCCN(c2ccc3[nH]c(C4(n5cc(Cl)cn5)CC4)nc3n2)C1)N1CCCC1`, the Potency is 22.1 µM (active).

Take `COc1cc(N2CCN(C(C)=O)CC2)ccc1Nc1ncc(Cl)c(Nc2ccc(N3CCN(C(C)=O)CC3)cc2OC)n1`: the Potency is 22.1 µM (active).

With `C#Cc1cccc(Nc2ncnc3cc(OC)c(OCCCCCCC(=O)NO)cc23)c1`, the Potency was 22.1 µM (active).

As to `COc1cc2c(NC3CCN(C4CCCCC4)CC3)nc(N3CCCCC3)nc2cc1OCCOCCN(C)C`, the Potency is 43.5 µM (active).

Take `Clc1ccc(Nc2nnc(Cc3ccncc3)c3ccccc23)cc1`: the Potency was 62.2 µM (active).

`N#Cc1ccc(Nc2nc(-c3ccc(O)cc3O)cs2)cc1C(F)(F)F`: the Potency is 49.4 µM (active).
